From PubChem BioAssay
An excerpt weighted towards active compounds, which were near 2.2% of everything screened.
Ba/F3 V617F tox – reduced viability of JAK2V617F-dependent Ba/F3 cells, primary screen, JAK2V617F inhibitor project, cell-based, Ba/F3 EpoR-JAK2V617F, luminescence | ATP luminescence | inhibition, % at 5.6 µM | 1.1% of 220,000 active;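 active means inhibition above the campaign mean plus 3 SD over all tested compounds, cut at about 24% in these data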;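 further: cytokine-independent growth of Ba/F3 cells driven by EpoR plus mutant JAK2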
aSyn UTR inh – MLPCN primary screen, SNCA 5' untranslated region. 0.82% of 300,000 active. alpha-synuclein 5'UTR reporter, inhibitor activity. AID 1813, 2009. inhibition, % (tested at 7.5 µM); in the data active means inhibition above about 60%;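 further: H4 neuroglioblastoma cells stably carrying SNCA 5'UTR luciferase fusion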
BaF3 tox – parental Ba/F3 cell viability inhibition, counter-screen for JAK2V617F inhibitor project, murine pro-B, CellTiter-Glo luminescence; CellTiter-Glo ATP luminescence; inhibition, % at 5.6 µM; 1.1% of 220,000 active; AID 1486, 2009;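 active means inhibition above a per-campaign cutoff, the mean inhibition of all tested compounds plus 3 SD, cut at about 27% in these data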
KLF5 inhibitor – KLF5 expression inhibitors, primary screen, DLD-1 cells, luminescence | DLD-1 KLF5 promoter-luciferase reporter | inhibition, % at 5 µM | 0.23% of 290,000 active | AID 1700, 2009;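 active means inhibition above a per-plate limit of that plate's mean compound inhibition plus 3 SD, cut at about 60% in these data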;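 further: higher means less KLF5 promoter-driven luciferase light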
IEC-6 tox – cytotoxicity in IEC-6 intestinal epithelial cells, primary screen, cytotoxicity control for KLF5 inhibitor project, cell-based, luminescence; IEC-6 cytotoxicity, luminescence viability; inhibition, % at 5 µM; 0.78% of 290,000 active; AID 1825, 2009; in the data active means inhibition above about 22%
APP 5UTR inh – inhibitors of APP translation via 5'UTR reporter, primary screen, APP 5'UTR luciferase, SH-SY5Y cells | SH-SY5Y APP 5'UTR-luciferase reporter, luminescence | inhibition, % at 2 µM | 0.82% of 190,000 active;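 active means inhibition above a set limit, derived from the sample mean plus 3 SD, cut at about 45% in these data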
Of the large screens only hits and unclear results are named; the others gave an inactive call.

CN(C)CCn1cnc2c(c1=N)C(c1ccccc1)c1ccc3ccccc3c1O2 (configuration not stated)	aSyn UTR inh 90 (no result: Ba/F3 V617F tox, BaF3 tox, APP 5UTR inh)
O=C(Nc1ccc(Cl)cc1)Nc1csc([N+](=O)[O-])c1	Ba/F3 V617F tox 29.8, BaF3 tox 72.4 (no result: APP 5UTR inh)
CC(=O)OCCCN1C(=O)c2cccc3cc(Br)cc(c23)C1=O	none (no result: Ba/F3 V617F tox, BaF3 tox, APP 5UTR inh)
CCN(CC)c1nc(Nc2ccc(Cl)cc2)nc(OCC#N)n1	aSyn UTR inh 70
O=C(Sc1cccc2cccnc12)c1ccc(F)cc1	Ba/F3 V617F tox 43.1, BaF3 tox 40.8, IEC-6 tox 87.3, APP 5UTR inh 71.3 (no result: aSyn UTR inh)
Cc1ccc(-c2nnc(SCC(C)C)n2C)cc1	Ba/F3 V617F tox 30, BaF3 tox 33
C=CCNC1=C(Cl)C(=O)c2ccccc2C1=O	IEC-6 tox 26.7
Cc1ccn2c(Nc3ccccc3)c(-c3ccccn3)nc2c1	APP 5UTR inh 59
CC(Oc1ccccc1)C(=O)Nc1ccc(C(N)=O)cc1 (configuration not stated)	none
CC(=O)OCCc1c2ccccc2c(CCCN(C)C)c2ccccc12	aSyn UTR inh 103 (no result: Ba/F3 V617F tox, BaF3 tox, KLF5 inhibitor, IEC-6 tox, APP 5UTR inh)
Cc1ccc(C)c(-c2nc3cc(N)ccc3o2)c1	aSyn UTR inh 63
Cc1ccc2nc(-c3ccc(NC(=S)NC4CC(C)(C)NC(C)(C)C4)cc3)sc2c1	aSyn UTR inh 121
CC(C)(C)c1ccc(C(=O)Nc2cccc(-n3cnnn3)c2)cc1	none (no result: Ba/F3 V617F tox, BaF3 tox, APP 5UTR inh)
Cc1ccc(C2(C)NC(=O)N(CC(=O)N(C)CC(=O)Nc3cccc4ccccc34)C2=O)cc1 (configuration not stated)	none (no result: Ba/F3 V617F tox, BaF3 tox, KLF5 inhibitor, IEC-6 tox, APP 5UTR inh)
COc1ccc(NC(=O)NC(=O)c2ccccc2)cc1	none (no result: Ba/F3 V617F tox, BaF3 tox, APP 5UTR inh)
Cc1cc(Sc2nnc(/N=C/N(C)C)s2)c2ccccc2n1	Ba/F3 V617F tox 90, BaF3 tox 73 (no result: aSyn UTR inh, APP 5UTR inh)
COc1ccc(NS(=O)(=O)c2ccc(N3CCOCC3)c(NC(=O)c3ccccc3Cl)c2)cc1	Ba/F3 V617F tox 43, BaF3 tox 42
COc1ccc(OC)c(-c2csc(NC(=O)C3=COCCO3)n2)c1	none (no result: Ba/F3 V617F tox, BaF3 tox, KLF5 inhibitor, IEC-6 tox, APP 5UTR inh)
O=C(NCCCN1CCOCC1)C(=O)N/N=C/c1c2ccccc2cc2ccccc12	aSyn UTR inh 67
Cc1cc(C)c2nc(NNC(=O)c3ccc(S(=O)(=O)N4CC(C)CC(C)C4)cc3)sc2c1 (configuration not stated)	aSyn UTR inh 72
O=C(COC(=O)CN1C(=O)c2ccccc2C1=O)Nc1ccc(S(=O)(=O)N2CCCC2)cc1	APP 5UTR inh 49.5
O=C(Nc1ccc(-c2nc3cccnc3s2)cc1)C1CCCO1 (configuration not stated)	aSyn UTR inh 87
COc1ccc(OCC2CCNCC2)cc1	none (no result: Ba/F3 V617F tox, BaF3 tox, APP 5UTR inh)
Cc1ccc2nc(-c3cc(N)cc(N)c3)oc2c1	aSyn UTR inh 62
Cc1ccc(C)c(OCCC(=O)OCC(=O)Nc2ccc(Cl)cn2)c1	none (no result: Ba/F3 V617F tox, BaF3 tox, KLF5 inhibitor, IEC-6 tox, APP 5UTR inh)
Cc1cc(N2CCN(C)CC2)ccc1NC(=O)c1c2c(nc3ccccc13)CCN(Cc1ccccc1)C2	aSyn UTR inh 91.6
CCOc1cc(CNc2ccc3c(c2)OCCO3)cc(Br)c1OCC(N)=O	none
N#Cc1c(-c2ccccc2)nc(-c2ccccc2)[nH]c1=O	none
CC(=O)N(O)CCCCCNC(=O)CCC(=O)N(O)CCCCCNC(=O)CCC(=O)N(O)CCCCCN	aSyn UTR inh 75
O=C(c1cccc(Br)c1)N1CCN(C(=O)N2CCOCC2)CC1	APP 5UTR inh 63
c1ccc(CN2CCC(Nc3nc(-c4cccs4)nc4ccccc34)CC2)cc1	aSyn UTR inh 62
CC(C)CNc1nc(N)c([N+](=O)[O-])c(NCc2ccccc2)n1	aSyn UTR inh 77 (no result: Ba/F3 V617F tox, BaF3 tox, APP 5UTR inh)
CCOc1cc(CNCCc2ccc(S(N)(=O)=O)cc2)ccc1OCC(=O)NC(C)(C)C	none (no result: aSyn UTR inh)
O=C(COc1coc(CN2CCCc3ccccc32)cc1=O)Nc1ccc([N+](=O)[O-])cc1	none (no result: Ba/F3 V617F tox, BaF3 tox, KLF5 inhibitor, IEC-6 tox, APP 5UTR inh)
COC(=O)Cc1[nH]n(-c2nc3ccccc3s2)c(=O)c1C(C)=Nc1ccc(C)cc1	aSyn UTR inh 98
Cc1nn(-c2ccccc2)c(C)c1/C=N/NC(=O)c1cc(C(C)(C)C)[nH]n1	none
O=C(Cc1ccccc1)NCc1ccc(-n2cccc2)cc1	none
O=C1C2CCCN2C(c2ccccc2)N1c1ccc(F)cc1 (configuration not stated)	none
CC1=CC(C)C2(COC(c3ccc[n+](C)c3)OC2)C(C)C1 (configuration not stated)	Ba/F3 V617F tox 65, BaF3 tox 72 (no result: aSyn UTR inh)
O=C(O)C(CCCCNS(=O)(=O)c1ccc(F)cc1)NS(=O)(=O)c1ccc(F)cc1 (configuration not stated)	none (no result: Ba/F3 V617F tox, BaF3 tox, APP 5UTR inh)
CCN(CC)CCN1C(=O)c2cccc3cc(N)cc(c23)C1=O	Ba/F3 V617F tox 82, BaF3 tox 70 (no result: APP 5UTR inh)
CC(=O)c1ccc(C(=O)N2CCCC(CO)(Cc3ccccc3C)C2)s1 (configuration not stated)	none (no result: Ba/F3 V617F tox, BaF3 tox, APP 5UTR inh)
CCOc1cc(/C=N/n2nnnc2N)ccc1OCc1c(C)no[n+]1[O-]	BaF3 tox 96.8
CCN(CC)S(=O)(=O)c1ccc(N2CCN(C)CC2)c(NC(=O)COc2ccc(F)cc2Cl)c1	none (no result: Ba/F3 V617F tox, BaF3 tox, KLF5 inhibitor, IEC-6 tox, APP 5UTR inh)
COc1cc2c(ccc3cc(OC)c(OC)c(O)c32)cc1O	none (no result: Ba/F3 V617F tox, BaF3 tox, KLF5 inhibitor, IEC-6 tox, APP 5UTR inh)
COc1ccc(-c2cccc(NC(=O)COc3ccc(Cl)cc3)c2)nn1	none (no result: Ba/F3 V617F tox, BaF3 tox, APP 5UTR inh)
O=C(Oc1c(CN2CCOCC2)cc(Cl)c2cccnc12)c1ccc(F)cc1	aSyn UTR inh 65
COc1cc(C(=O)NNC(=O)c2ccco2)cc(OC)c1OC	none (no result: Ba/F3 V617F tox, BaF3 tox, APP 5UTR inh)
C=CCn1c(CSc2ccccc2[N+](=O)[O-])n[nH]c1=S	none (no result: Ba/F3 V617F tox, BaF3 tox, APP 5UTR inh)
CC[N+](C)(C)CCN(Cc1ccc(Cl)cc1)c1ccccn1	Ba/F3 V617F tox 27.3, BaF3 tox 38.6
Cc1ccc(NC(=S)NC(NC(=O)c2ccco2)C(Cl)(Cl)Cl)cc1 (configuration not stated)	none
Cc1cc(/C=N/n2cnnc2)c(C)n1-c1ccc(OCc2ccc(Cl)cc2Cl)cc1	aSyn UTR inh 113, APP 5UTR inh 51
CCN(CC)CCn1c2c(c(SCC(=O)Nc3ccccc3Cl)nc1=O)CCC2	none (no result: Ba/F3 V617F tox, BaF3 tox, KLF5 inhibitor, IEC-6 tox, APP 5UTR inh)
CC1(C)CC(N2CCCC2)=CC(=[N+]2CCCC2)C1	Ba/F3 V617F tox 79, BaF3 tox 69
C=C(C)COc1ccc(-c2[nH]ncc2-c2ccc(Br)cc2)c(O)c1	aSyn UTR inh 91.4, APP 5UTR inh 79.3
Cc1cc(C2=NNC(=NC3CC3)SC2)c(C)n1-c1ccccc1F	aSyn UTR inh 99, APP 5UTR inh 70
CCc1ccc(NC(=O)CSc2nnnn2C)cc1	none (no result: Ba/F3 V617F tox, BaF3 tox, APP 5UTR inh)
COc1ccc(-c2noc(CCCC(=O)O)n2)cc1	aSyn UTR inh 89, APP 5UTR inh 56
CN(C)c1ccc2nc3ccc(=[N+](C)C)cc-3sc2c1	Ba/F3 V617F tox 97, BaF3 tox 101, APP 5UTR inh 62
